# Several values for one entry are separate records, joined by “and”; a condition that tells them apart may be missing. Identical values can stand only once. Results filed as inconclusive are left out. A call without a number means that no potency is given here. Activity calls are given as the source filed them. Unless noted, calls come from the whole dose curve.
# What was measured:
# [1] = Primary qHTS for small molecule stabilizers of the endoplasmic reticulum resident proteome: Secreted ER Calcium Modulated Protein (SERCaMP) assay (AID 1508630; active = well fitted curve in the direction sought with a large enough effect; an effect the other way counts as inactive or inconclusive)
# In short: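 GLuc-SERCaMP-expressing SH-SY5Y cells, pretreated 16 h with compound, are challenged with thapsigargin to empty ER calcium stores; after 4 h, coelenterazine is added directly to the medium and luminescence is imaged.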
# [2] = A High-Content qHTS Against Drug Library for the Identification of Small Molecules that Inhibit DYT1 Early Onset Primary Dystonia-Associated Cell Pathology (AID 1645839)
# In short: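 Flp-In T-REx 293 cells with tetracycline-inducible EGFP-delE hTOR1A (WT EGFP-hTOR1A as reference), 800 cells/well; compound added with tetracycline, 48 h at 37 C. Fixed, permeabilized cells imaged; %pathology (punctate TorsinA) primary, cell count counterscreen.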
# [3] = biological target: Cytochrome P450 2D6 (Homo sapiens) (UniProt P10635); experiment: Cytochrome P450 family 2 subfamily D member 6 (CYP2D6) small molecule antagonists: luciferase biochemical (cell-free) qHTS assay (AID 1645840; active = well fitted curve in the direction sought with a large enough effect in the repeat runs; an effect the other way counts as inactive or inconclusive; note: nearly all actives have a fitted effect of over 55% in size; note: potency is the fitted concentration of half-maximal effect)
# In short: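 P450-Glo luminescent screen: recombinant CYP2D6 enzyme–proluciferin substrate mix preincubated with compound 10 min at room temperature, then NADPH regeneration added for 1 h at room temperature. Detection reagent added for 20 min; luciferin light read as relative luminescence units.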
# [4] = biological target: Cytochrome P450 2C9 (Homo sapiens) (UniProt P11712); experiment: Cytochrome P450 family 2 subfamily C member 9 (CYP2C9) small molecule antagonists: luciferase biochemical (cell-free) qHTS assay (AID 1645842; active = well fitted curve in the direction sought with a large enough effect in the repeat runs; an effect the other way counts as inactive or inconclusive; note: nearly all actives have a fitted effect of over 55% in size; note: potency is the fitted concentration of half-maximal effect)
# In short: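 Luminescence, after 20 min with luciferin detection reagent, reflected CYP2C9 turnover during a 1 h NADPH-driven reaction at 37C. Enzyme-substrate mix contained 0.4% bovine serum albumin and was preincubated with compound 10 min at room temperature.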
# [5] = Cytotoxicity counterscreen for inhibitors of SARS-CoV-2 cell entry (AID 1645845); note: nearly all actives have a fitted effect of over 50% in size
# In short: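 HEK293-ACE2 cells (Expi293F stably expressing human ACE2) seeded overnight, then compound for 1 h plus 48 h at 37C. Viability as ATP content by luminescence; normalized to wells with cells and media-only wells.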
# [6] = Primary qHTS to identify inhibitors of SARS-CoV-2 cell entry (AID 1645846); conditions: activity change, negative = inhibition: at 57.1 µM (top of the series) unless noted; note: nearly all actives have a fitted effect of over 45% in size
# In short: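 Inhibition of spike-mediated entry was scored in human ACE2-transfected Expi293F cells. Particles were MLV-pseudotyped with Wuhan-Hu-1 S carrying a 19-aa C-terminal deletion; signal was luciferase after two days, scaled between spike PP and fusion-protein-free PP.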
# [7] = Confirmatory qHTS to identify inhibitors of SARS-CoV-2 cell entry (AID 1645844); note: nearly all actives have a fitted effect of over 45% in size
# In short: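 HEK293-ACE2 cells were pretreated 1 h with compound, then infected with MLV-based pseudoparticles bearing C-terminally truncated Wuhan-Hu-1 spike for 48 h at 37C; luciferase luminescence normalized to spike PP and bald PP wells.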
# [8] = VSVG counterscreen qHTS to identify inhibitors of SARS-CoV-2 cell entry (AID 1645847); note: nearly all actives have a fitted effect of over 65% in size
# In short: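 Luminescence from a luciferase reporter, normalised to bald particle and VSV-G pseudotyped particle wells, is the read-out. Cells are HEK293 expressing human ACE2, exposed to compound 1 h before a 48 h particle infection at 37 °C.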
# [9] = biological target: Cytochrome P450 3A4 (Homo sapiens) (UniProt P08684); experiment: Cytochrome P450 family 3 subfamily A member 4 (CYP3A4) small molecule antagonists: luciferase qHTS assay (AID 1645841; active = well fitted curve in the direction sought with a large enough effect in the repeat runs; an effect the other way counts as inactive or inconclusive; note: nearly all actives have a fitted effect of over 45% in size; note: potency is the fitted concentration of half-maximal effect)
# In short: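 P450-Glo CYP3A4 enzyme with proluciferin substrate preincubated 10 min with compound at room temperature, then NADPH regeneration 1 h. Luciferin detection reagent added for 20 min; luminescence recorded. Ketoconazole positive control.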
# Cytochrome P450 2D6 (Homo sapiens), sequence (P10635 whole entry, looked up): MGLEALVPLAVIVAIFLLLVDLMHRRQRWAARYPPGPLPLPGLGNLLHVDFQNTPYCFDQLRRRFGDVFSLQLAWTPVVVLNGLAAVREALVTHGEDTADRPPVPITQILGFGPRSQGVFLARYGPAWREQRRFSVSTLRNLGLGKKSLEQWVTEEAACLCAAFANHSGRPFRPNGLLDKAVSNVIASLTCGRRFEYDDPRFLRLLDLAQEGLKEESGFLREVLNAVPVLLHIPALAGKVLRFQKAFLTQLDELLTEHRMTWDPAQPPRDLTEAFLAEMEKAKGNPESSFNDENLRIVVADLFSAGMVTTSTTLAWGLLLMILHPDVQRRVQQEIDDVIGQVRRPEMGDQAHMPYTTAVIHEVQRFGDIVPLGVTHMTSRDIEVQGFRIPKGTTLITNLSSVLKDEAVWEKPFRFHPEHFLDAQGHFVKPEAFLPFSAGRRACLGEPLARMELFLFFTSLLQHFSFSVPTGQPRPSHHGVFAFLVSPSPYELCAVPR
# Cytochrome P450 3A4 (Homo sapiens), sequence (P08684 whole entry, looked up): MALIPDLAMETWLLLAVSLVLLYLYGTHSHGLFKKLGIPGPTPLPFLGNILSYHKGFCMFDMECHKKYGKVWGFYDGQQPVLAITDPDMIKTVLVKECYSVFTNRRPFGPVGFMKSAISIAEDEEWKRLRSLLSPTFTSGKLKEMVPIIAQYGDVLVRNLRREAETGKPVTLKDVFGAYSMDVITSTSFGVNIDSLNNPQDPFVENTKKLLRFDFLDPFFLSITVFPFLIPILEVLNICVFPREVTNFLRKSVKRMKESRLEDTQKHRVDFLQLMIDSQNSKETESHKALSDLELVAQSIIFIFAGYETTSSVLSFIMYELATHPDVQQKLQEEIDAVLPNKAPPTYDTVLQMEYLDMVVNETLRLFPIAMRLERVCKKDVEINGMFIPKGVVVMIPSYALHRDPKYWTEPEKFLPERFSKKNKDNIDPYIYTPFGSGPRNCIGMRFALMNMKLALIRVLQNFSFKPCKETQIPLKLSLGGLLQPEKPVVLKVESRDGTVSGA
# Cytochrome P450 2C9 (Homo sapiens), sequence (P11712 whole entry, looked up): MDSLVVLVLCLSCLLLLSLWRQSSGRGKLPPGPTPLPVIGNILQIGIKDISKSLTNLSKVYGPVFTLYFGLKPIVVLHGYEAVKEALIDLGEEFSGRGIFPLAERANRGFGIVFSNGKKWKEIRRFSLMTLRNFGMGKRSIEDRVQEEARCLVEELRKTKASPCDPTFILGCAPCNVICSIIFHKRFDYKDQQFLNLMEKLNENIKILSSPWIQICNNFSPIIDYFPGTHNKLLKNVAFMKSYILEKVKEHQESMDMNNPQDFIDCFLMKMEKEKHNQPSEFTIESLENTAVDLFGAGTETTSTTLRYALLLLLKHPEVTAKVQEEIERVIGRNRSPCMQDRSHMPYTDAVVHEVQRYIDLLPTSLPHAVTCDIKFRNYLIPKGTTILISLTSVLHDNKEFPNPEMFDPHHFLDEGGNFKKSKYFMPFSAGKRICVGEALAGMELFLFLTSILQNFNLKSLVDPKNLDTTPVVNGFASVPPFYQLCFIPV
smiles,measurement,setting,value
CCC(C)C(C)(COC(N)=O)COC(N)=O (stereo not given),Potency,[1],inactive
same,outcome,[2],inactive
same,Potency,[3],inactive
same,Potency,[4],inactive
same,Potency,[5],inactive
same,"activity change, negative = inhibition",[6],-15.3%
CC(C)c1cccc(C(C)C)c1O,Potency,[1],inactive
same,outcome,[2],inactive
same,Potency,[7],inactive
same,"activity change, negative = inhibition",[6],-52.4%
same,Potency,[8],inactive
O=c1[nH]c2ccccc2n1C1CCNCC1,Potency,[1],inactive
same,outcome,[2],inactive
same,Potency,[4],inactive
C[C@]12CC[C@@H]3c4ccc(OC(=O)N(CCCl)CCCl)cc4CC[C@H]3[C@@H]1CC[C@@H]2O,Potency,[1],inactive
same,Potency,[3],inactive
same,Potency,[9],inactive
same,Potency,[4],inactive
same,Potency,[5],inactive
same,Potency,[6],inactive
C[C@@H](N)[C@@H](O)c1ccccc1,Potency,[1],inactive
same,outcome,[2],inactive
same,Potency,[4],inactive
same,Potency,[5],inactive
CC(C)c1c(CN(C)C(C)Cc2ccccc2)n(C)n(-c2ccccc2)c1=O (stereo not given),Potency,[1],inactive
same,Potency,[3],inactive
same,Potency,[4],7.76 µM (active)
COP(=S)(OC)Oc1ccc(SC)c(C)c1,Potency,[1],inactive
same,outcome,[2],inactive
same,Potency,[3],inactive
same,Potency,[4],3.89 µM (active)
same,Potency,[5],inactive
same,"activity change, negative = inhibition",[6],-16.5%
c1ccc2c(c1)sc1ccccc12,Potency,[1],inactive
same,outcome,[2],inactive
same,Potency,[3],inactive
same,Potency,[4],inactive
same,Potency,[5],inactive
same,"activity change, negative = inhibition",[6],-6.22%
CCC(CC)(CNC(=O)CCCO)c1cccc(OC)c1,Potency,[1],inactive
same,outcome,[2],inactive
same,Potency,[4],inactive
same,Potency,[5],inactive
same,"activity change, negative = inhibition",[6],-32.3%
CCc1cc2c(s1)-n1c(C)nnc1CN=C2c1ccccc1Cl,Potency,[1],inactive
same,outcome,[2],inactive
same,Potency,[3],inactive
same,Potency,[4],inactive
same,Potency,[5],inactive
NC(=O)c1cc([N+](=O)[O-])cc([N+](=O)[O-])c1,Potency,[1],inactive
same,outcome,[2],inactive
same,Potency,[9],9.65 µM (active)
same,Potency,[4],inactive
same,Potency,[5],inactive
CN1C(=O)NC(=O)C(C)(C2=CCCCC2)C1=O (stereo not given),Potency,[1],inactive
same,outcome,[2],inactive
same,Potency,[3],inactive
same,Potency,[4],inactive
same,Potency,[5],inactive
same,"activity change, negative = inhibition",[6],3.11%
CN1C(=O)CCS(=O)(=O)C1c1ccc(Cl)cc1 (stereo not given),Potency,[1],inactive
same,outcome,[2],inactive
same,Potency,[3],inactive
same,Potency,[4],inactive
same,Potency,[5],inactive
same,"activity change, negative = inhibition",[6],-18.3% and 4.93%
O=C1c2ccccc2C(=O)c2ccccc21,Potency,[1],inactive
same,outcome,[2],inactive
same,Potency,[3],inactive
same,Potency,[4],inactive
same,Potency,[5],inactive
same,Potency,[6],inactive
O=C1OC(c2ccc(O)c(S(=O)(=O)O)c2)(c2ccc(O)c(S(=O)(=O)O)c2)c2c(Br)c(Br)c(Br)c(Br)c21,Potency,[1],inactive
same,outcome,[2],inactive
same,Potency,[4],inactive
same,Potency,[5],inactive
same,Potency,[6],inactive
CCCCCCCCCC(=O)O[C@H]1CC[C@H]2[C@@H]3CCC4=CC(=O)CC[C@@H]4[C@H]3CC[C@]12C,Potency,[1],inactive
same,outcome,[2],inactive
same,Potency,[4],12.3 µM (active)
O=C1OC(CCN2CCCCC2)OC1(c1ccccc1)c1ccccc1 (stereo not given),Potency,[1],inactive
same,Potency,[3],0.617 µM (active)
C[C@]12Cc3cn[nH]c3C[C@@H]1CC[C@@H]1[C@@H]2CC[C@@]2(C)[C@H]1CC[C@]2(C)O,Potency,[1],inactive
same,outcome,[2],inactive
same,Potency,[3],1.95 µM (active)
same,Potency,[4],0.692 µM (active)
same,Potency,[5],inactive
same,"activity change, negative = inhibition",[6],-13.6%
[N-]=[N+]=CC(=O)OC[C@H](N)C(=O)O,Potency,[1],inactive
same,outcome,[2],inactive
same,Potency,[4],inactive
CCN(CC)CCc1c[nH]c2ccccc12,Potency,[1],inactive
same,Potency,[3],5.91 µM (active)
same,Potency,[9],inactive
same,Potency,[4],inactive
CCC1(c2ccc(N)cc2)CCC(=O)NC1=O (stereo not given),Potency,[1],inactive
same,outcome,[2],inactive
same,Potency,[3],inactive
same,Potency,[4],inactive
same,Potency,[5],inactive
same,Potency,[6],inactive
COC1CC(=C(c2cccs2)c2cccs2)C[N+](C)(C)C1 (stereo not given),Potency,[1],inactive
same,outcome,[2],inactive
same,Potency,[3],0.138 µM (active)
same,Potency,[4],inactive
same,Potency,[5],inactive
same,"activity change, negative = inhibition",[6],-29.5%
C[C@]12CC[C@H]3[C@@H](CCC4=CC(=O)CC[C@@H]43)[C@@H]1CC[C@@H]2OC(=O)CCc1ccco1,Potency,[1],inactive
same,outcome,[2],inactive
same,Potency,[4],15.5 µM (active)
same,Potency,[6],inactive
CN1C(=O)COc2c(C(=O)NC3CN4CCC3CC4)cc(Cl)cc21 (stereo not given),Potency,[1],inactive
same,outcome,[2],inactive
same,Potency,[3],inactive
same,Potency,[4],inactive
same,Potency,[5],inactive
same,"activity change, negative = inhibition",[6],-14.3%
COP(=S)(OC)Oc1ccc(S(=O)(=O)N(C)C)cc1,Potency,[1],inactive
same,outcome,[2],inactive
same,Potency,[3],inactive
same,Potency,[4],0.617 µM (active)
same,Potency,[5],inactive
same,Potency,[6],inactive
COP(=S)(OC)SCN1C(=O)c2ccccc2C1=O,Potency,[1],inactive
same,outcome,[2],inactive
same,Potency,[3],15.5 µM (active)
same,Potency,[4],0.776 µM (active)
same,Potency,[5],inactive
same,Potency,[6],inactive
C[C@@H]1CC2=CC(=O)CC[C@@H]2[C@H]2CC[C@@]3(C)[C@@H](CC[C@]3(C)O)[C@@H]21,Potency,[1],inactive
same,outcome,[2],inactive
same,Potency,[3],inactive
same,Potency,[4],inactive
same,Potency,[5],inactive
Cc1ncsc1CCCl,Potency,[1],inactive
same,outcome,[2],inactive
same,Potency,[3],inactive
same,Potency,[4],inactive
same,Potency,[5],inactive
same,"activity change, negative = inhibition",[6],-22.5%
Nc1ccc([As](=O)(O)O)cc1,outcome,[2],inactive
same,Potency,[3],inactive
same,Potency,[9],inactive
same,Potency,[4],inactive
same,Potency,[5],inactive
same,"activity change, negative = inhibition",[6],-1.46%
CN1CC[C@]23c4c5ccc(O)c4O[C@H]2[C@@H](O)CC[C@H]3[C@H]1C5,outcome,[2],inactive
same,Potency,[4],inactive
COC(=O)[C@@H](N)CCCN/C(N)=N/[N+](=O)[O-],outcome,[2],inactive
same,Potency,[3],inactive

# From PubChem BioAssay (NCATS)
